HIV Env fusion: HIV envelope-mediated fusion inhibition; HeLa-JRFL Env/CEM21 cell fusion, luciferase; inhibition, % at 12.3 µM; hit rate 1.1% among 360,000; AID 651610;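 active means mean replicate inhibition score of at least 50 and every replicate individually at or above 50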
CFTR F508del cor: correctors of CFTR F508del function in bronchial epithelial cells; hit rate 0.36% among 350,000; AID 720511; activity (quench increase), % at 7.58 µM; CFBE cells, YFP halide quenching; stimulated with forskolin plus potentiator P3; % fluorescence drop versus neutral controls;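 active means mean added fluorescence quench of at least 8% versus neutral control, with both replicates also reaching 8%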;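 further: cells transiently co-express mutant CFTR-F508del with the halide-sensitive YFP; corrector assay measuring rescue of mutant channel to the surface after 24 h compound exposure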
PAX8 reporter: lowers PAX8-driven luciferase in RMG-I cells; RMG-I TPO-luciferase reporter, SteadyGlo, 24 h; AID 652154; inhibition, % at 12.6 µM; hit rate 1.2% among 360,000;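 active means mean replicate inhibition at least 60% with every replicate also reaching 60%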;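 further: luciferase light reporting Pax8 driven TPO promoter activity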
PGC1a acetyl inh: lowers PGC1a acetylation signal in U2OS cells. AlphaScreen anti-acetyl-lysine; with virally co-expressed GCN5 acetyltransferase. inhibition, % at 15.6 µM. hit rate 0.17% among 350,000. AID 651687;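 active means every replicate shows inhibition of at least 40%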
GSIS activator: GLuc luminescence reporter in INS-1E cells, primary screen for activators of glucose-dependent secretion of insulin. AID 743287. hit rate 0.61% among 370,000. activation, % at 16.6 µM. INS-1E GLuc reporter insulin secretion, 2-3 h;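 active means lowest replicate activation of at least 40%, so every replicate reaches that level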
EWS-Fli block: EWS/Fli transcriptional activity inhibition. A673 NR0B1-luciferase reporter, viability-normalised. inhibition, % at 12.6 µM. hit rate 0.67% among 350,000;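 active means mean inhibition of at least 50% after viability correction, with every replicate also passing that limit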;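 further: firefly luciferase signal divided by Alamar Blue viability fluorescence both relative to DMSO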
A number is an active result; n = inactive; u = inconclusive; x = not tested or not shown; ! = repeats disagree; [ ] = remark or other dose. The list is not random: actives were taken first. Their share in the collection is about 2.7%.

SMILES	HIV Env fusion	CFTR F508del cor	PAX8 reporter	PGC1a acetyl inh	GSIS activator	EWS-Fli block
C[C@H]1CN([C@@H](C)CO)S(=O)(=O)c2ccc(C#CCC3CCCC3)cc2O[C@H]1CN(C)C(=O)CN(C)C	n	n	64	n	n	n
COc1ccc(NC(=O)c2ccc(NC(=O)c3nc4nccc(C)n4n3)cc2)cc1	n	26.9	n	n	n	n
C[C@@H]1CN([C@@H](C)CO)C(=O)c2cc(NC(=O)Nc3ccc(C(F)(F)F)cc3)ccc2O[C@@H](C)CCCCO[C@H]1CN(C)Cc1ccc(C(=O)O)cc1	n	n	n	n	n	n
O=C(Nc1cccc(NC(=O)c2cccs2)c1)c1ccc2c(c1)OCO2	n	n	n	x	n	n
CNc1nc2c(c(=O)n(C)c(=O)n2C)n1Cc1ccccc1	68.6	x	x	n	x	x
CC(=O)N[C@H]1CC[C@@H](CC(=O)NCc2ccc(Cl)cc2)O[C@@H]1CO	n	n	n	n	n	n
COCc1cc(N2CCN(C(=O)OC(C)(C)C)C[C@@H]2C)ccc1N1C[C@@H](C)O[C@@H](C)C1	n	n	n	x	x	n
Cc1cc(NC(=O)/C=C/c2ccc(Cl)cc2)no1	n	x	n	x	50	x
C[C@@H]1CCCCO[C@@H](CN(C)Cc2ccc(Cl)c(Cl)c2)[C@H](C)CN([C@H](C)CO)C(=O)c2cc(NC(=O)Nc3ccc(C(F)(F)F)cc3)ccc2O1	n	n	91	n	n	n
COC(=O)C1=C(C)N(Cc2ccc(Cl)cc2)C(=S)NC1c1ccc(OC)cc1 (stereo unspecified)	84	n	n	x	n	n
C[C@@H]1CCCCO[C@@H](CN(C)Cc2ccc(Cl)c(Cl)c2)[C@@H](C)CN([C@H](C)CO)C(=O)c2cc(NS(=O)(=O)c3ccc(F)cc3)ccc2O1	n	n	n	n	n	n
Cc1ccc2nc(-c3ccncc3)c(Nc3ccccc3)n2c1	x	n	65	x	n	n
COc1cccc(-c2cccc(-c3nc(C(=O)O)cc4c3[C@@H](CCO)N(S(=O)C(C)(C)C)C4)c2)c1 (stereo partly specified)	n	n	n	n	n	n
COc1ccc(C2CN=NC23CCc2ccccc2C3=O)cc1 (stereo unspecified)	n	16	n	n	n	n
C[C@@H]1CCCCO[C@H](CN(C)C(=O)c2ccccc2)[C@H](C)CN([C@H](C)CO)C(=O)c2cc(NS(=O)(=O)c3cn(C)cn3)ccc2O1	n	n	n	n	n	n
Cc1ccc(Cn2c(N)nc3ccccc32)cc1	59	n	n	n	n	n
CNC(=O)C[C@@H]1CC[C@@H]2[C@H](COC[C@H](O)CN2Cc2ccncc2)O1	x	n	n	n	n	n
Cc1ccc(S(=O)(=O)N(C)C[C@H]2Oc3cc(-c4cccc(F)c4)ccc3S(=O)(=O)N([C@H](C)CO)C[C@H]2C)cc1	64[16.7 µM]	n	n	n	n	n
Cc1noc(C)c1NC(=O)Nc1ccc2c(c1)CC(=O)N([C@H](C)CO)C[C@@H](C)[C@H](CN(C)Cc1ccc(Cl)c(Cl)c1)O2	x	n	n	n	n	n
CCCc1nc2ccc(NC(C)=O)cc2c(=O)n1Cc1ccc(Cl)cc1	n	n	67	n	n	n
Nc1c(C(=O)c2ccco2)oc2ccccc12	n	14.5	n	x	n	n
COc1cc2c(cc1OC)-c1cc(Nc3ccccc3Br)nc(=O)n1CC2	n	n	n	n	72.7	n
Fc1ccc(-c2ccc(C3[C@@H]4CN(Cc5nccs5)C[C@H]3N4)cc2)cc1 (stereo partly specified)	x	n	63!	n	n	n
O=C(NC1CCCCC1)C(c1ccccc1)n1c(=O)c(-c2ccco2)nc2ccccc21 (stereo unspecified)	63.1	n	n	x	n	n
C[C@@H]1CN([C@H](C)CO)C(=O)c2c(c3ccccc3n2C)-c2ccccc2CO[C@H]1CN(C)S(=O)(=O)c1ccc(C(F)(F)F)cc1	x	n	82.8	n	n	n
SMILES	HIV Env fusion	CFTR F508del cor	PAX8 reporter	PGC1a acetyl inh	GSIS activator	EWS-Fli block
COc1cccc(S(=O)(=O)N[C@@H]2CC[C@H](CC(=O)NC3CCC3)O[C@@H]2CO)c1	n	n	n	n	n	n
COc1ccc(C(C(=O)NC2CCCC2)n2c(CSCCOc3ccccc3)nc3ccccc32)cc1 (stereo unspecified)	77.7	n	n	x	n	n
O=C(C[n+]1cc(-c2ccc(Br)cc2)n2c1CCCCC2)c1ccccc1	n	x	75	n	n	n
CCCC(=O)Nc1ccc2c(c1)OC[C@@H](C)N(Cc1ccccn1)C[C@@H](C)[C@@H](OC)CN(C)C2=O	n	n	n	n	n	n
COc1ccc2c3c(n(C)c2c1)[C@@H](CO)N(C(=O)C1CCCCC1)CC31CCN(C(=O)CN(C)C)CC1	x	n	n	x	n	n
CC(C)C[C@@]12C(=O)N(c3cccc(Cl)c3)C(=O)N1[C@H](c1ccc(F)cc1)[C@@H]1C(=O)N(C3CCCCC3)C(=O)[C@@H]12	n	n	n	x	n	n
CCCNC(=O)N[C@@H]1CC[C@H](CC(=O)NC2CCCCC2)O[C@H]1CO	n	n	n	n	n	n
CCCCN(Cc1nc2ccccc2c(=O)[nH]1)C(=O)c1nn(C)c(=O)c2ccccc12	n	n	n	x	47	n
COc1ccc(NC(=O)Nc2ccc3c(c2)C(=O)N([C@@H](C)CO)C[C@@H](C)[C@@H](CN(C)C(=O)C2CCCCC2)OCCCC[C@@H](C)O3)cc1	n	n	n	n	n	n
CC(C)(C)C(=O)/C(=C/c1ccc(Cl)cc1)n1cncn1	n	n	86	n	n	n
C[C@@H]1CN([C@@H](C)CO)C(=O)c2cccc(NC(=O)Nc3ccc(F)cc3)c2O[C@H]1CN(C)Cc1ccc(C(=O)Nc2ccccc2N)cc1	x	n	n	n	n	n
CO[C@@H]1CN(C)C(=O)c2ccc(NC(=O)C3CC3)cc2OC[C@H](C)N(Cc2nccs2)C[C@H]1C	x	n	n	x	n	n
O=C1c2ccc3c4c(ccc(c24)C(=O)N1CCCCO)C(=O)N(CCCCO)C3=O	n	18	n	x	n	u
Cc1ccc(S(=O)(=O)N(C)C[C@@H]2Oc3ncc(Br)cc3C(=O)N([C@@H](C)CO)C[C@@H]2C)cc1	57.9[16.7 µM]	n	n	n	n	n
COc1ccc(NC(=O)N(C)C[C@@H]2Oc3ccc(NS(=O)(=O)c4ccccc4)cc3CC(=O)N([C@H](C)CO)C[C@@H]2C)cc1	n	n	x	n	n	n
Cc1noc(C)c1NC(=O)N(C)C[C@H]1Oc2ccc(NC(=O)CCN3CCOCC3)cc2CC(=O)N([C@H](C)CO)C[C@@H]1C	n	n	x	n	n	n
CC(C)C#Cc1ccc2c(c1)O[C@H](CN(C)Cc1ccccc1)[C@@H](C)CN([C@H](C)CO)S2(=O)=O	n	n	x	n	n	n
O=C(/C=C/c1ccco1)NC(=S)Nc1nc(-c2ccc3ccccc3c2)cs1	x	12	n	n	x	u
C[C@@H](O)C#Cc1cnc2c(c1)C(=O)N([C@@H](C)CO)C[C@H](C)[C@H](CN(C)CC1CC1)O2	n	n	x	n	n	n
CN(C)CC(=O)N[C@H]1CC[C@H](CCNC(=O)C2CC2)O[C@H]1CO	x	n	x	n	n	n
CCOc1ccc(C(=O)Nc2nc(C)c(C(=O)OC)s2)cc1	n	n	n	n	n	73
Cc1ccccc1OCC(=O)Nc1cccc(Cl)c1C	n	n	n	n	n	n
C[C@@H]1CN([C@H](C)CO)C(=O)c2cc(NC(=O)c3ccncc3)ccc2O[C@@H]1CN(C)S(=O)(=O)c1ccc(F)cc1	n	n	n	n	n	n
CCCCC1Cc2[nH]c(=S)[nH]c(=O)c2C(C(C)C)O1 (stereo unspecified)	n	n	n	x	42	n
